FUS suppressor – qHTS for Suppressors of FUS Proteinopathy: Primary screen using FUS-linked yeast assay; AID 1347120, 2019; Potency, µM (titrated, usually from 76.6 µM), actives largely listed as activators; S. cerevisiae FUS-expressing, growth rescue, OD600, 24 h; 0.24% of 390,000 active; also: nearly all actives have a fitted effect of over 55% in size
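Read-out: OD at 600 nm after 24hr at 30C, reporting rescue of FUS-induced yeast toxicity. Cells at OD 0.005 in galactose (2%) minimal medium; compounds tested in a dilution series; CP55940 titration from 92uM final as control.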
TDP-43 yeast inh – qHTS of TDP-43 Inhibitors. 1.8% of 410,000 active. TDP-43 expressing yeast growth rescue, BacTiter-Glo, 24 h. Potency, µM (series often up to 46.1 µM), hits mostly activators. AID 652104, 2013; also: nearly all actives have a fitted effect of over 50% in size
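Luminescence from BacTiter-Glo reports growth of TDP-43-expressing yeast after 24 hr at 30 deg C with compound. Cells were raffinose-pregrown to mid-log, then seeded in galactose medium at OD600=0.02.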
Abeta yeast res – qHTS for compounds that reverse cellular toxicity of Amyloid beta (A-beta) peptide in yeast: Primary Screen; 0.063% of 410,000 active; Potency, µM (titrated, usually from 46.1 µM), most hits filed as activators; yeast expressing A-beta42, growth rescue, OD600, 48 h; response scale: 0% DMSO, 100% iron-clioquinol control; also: nearly all actives have a fitted effect of over 55% in size
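Yeast A-beta toxicity model in growth medium with pinned compounds, 48 h at 30 C; growth read as absorbance at 600 nm. Normalized to FeCl3/clioquinol equimolar mix (positive) and DMSO (negative).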
aSyn yeast inh – qHTS of alpha-syn Inhibitors | Yeast expressing alpha-synuclein, growth rescue, BacTiter-Glo, 24 h | Potency, µM (titrated, usually from 46.1 µM), actives largely listed as activators | 0.14% of 370,000 active | AID 652106, 2013; also: nearly all actives have a fitted effect of over 65% in size
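Readout is rescue of growth in alpha-synuclein-expressing yeast, so inhibitors of toxicity appear as activators. Growth after 24 hr at 30 deg C in galactose medium is quantified by luminescence.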
Each line names hits and unclear results; the compound was inactive in the other large screens. Sampled rows, rich in hits. Any-hit rate of the full collection: about 2.1%. Calls follow the shape of the dose curve; as a rule, active = well fitted curve in the direction sought with a large enough effect; inconclusive = small, poorly fitted or top-dose-only effect, or another doubt; inactive = no such curve, though single readings can be large; an effect the other way counts as inactive or inconclusive.

Cc1onc(-c2ccccc2)c1C(=O)N/N=C/C(Br)=C/c1ccccc1	TDP-43 yeast inh 18µM, aSyn yeast inh inconclusive (no result: FUS suppressor)
CCc1ccccc1N(C)C(=O)C1CCCN(c2ncnc3c2nc2n3CCCCC2)C1 (stereo not drawn)	TDP-43 yeast inh 11µM (no result: aSyn yeast inh)
CC(C(=O)Nc1cccc(C#N)c1)n1nc(-c2ccccc2)c2c(c1=O)CCCC2 (stereo not drawn)	FUS suppressor inconclusive (no result: aSyn yeast inh)
CC1(C(=O)OCC(=O)NCc2ccc(Cl)cc2)CC1(Cl)Cl (stereo not drawn)	TDP-43 yeast inh 14.1µM (no result: FUS suppressor)
O=C(COc1ccccc1C(=O)Nc1ccccc1)Nc1cccc(Cl)c1	none (no result: FUS suppressor, TDP-43 yeast inh, Abeta yeast res)
O=C(OCc1nc2scc(-c3ccccc3)c2c(=O)[nH]1)c1ccco1	TDP-43 yeast inh 35.5µM, Abeta yeast res inconclusive
COc1ccc(F)cc1-c1cc(C(=O)NCc2cccc(Cl)c2)[nH]n1	TDP-43 yeast inh 14.1µM
Cc1nc(Oc2ccccc2)c2oc3ccccc3c2n1	TDP-43 yeast inh inconclusive
Cc1cccc(CC2C(=O)Nc3ccccc32)c1 (stereo not drawn)	TDP-43 yeast inh inconclusive (no result: aSyn yeast inh)
O=C(Nc1ccccc1Cl)c1cccs1	TDP-43 yeast inh inconclusive
COc1ccc(-c2nc(CCl)cs2)cc1	none
O=C(O)C1CCN(c2c([N+](=O)[O-])cc(C(F)(F)F)cc2[N+](=O)[O-])CC1	TDP-43 yeast inh 20µM
COc1cccc(C(=O)n2ccc3ccc(-c4ccc5ccn(C(=O)c6cccc(OC)c6)c5c4)cc32)c1	none (no result: TDP-43 yeast inh, Abeta yeast res, aSyn yeast inh)
COc1ccc(Cc2c(-c3ccccc3)nc3ccc(Cl)cn23)c(C)c1	none
O=C(O)CCSc1ccc2ccccc2n1	TDP-43 yeast inh 18µM
CC(C)CS(=O)(=O)c1oc(-c2ccc(F)cc2)nc1S(=O)(=O)c1ccccc1	TDP-43 yeast inh 20µM (no result: aSyn yeast inh)
CC(=O)NC(C)(c1ccccc1)c1nc(-c2ccc(F)c(Cl)c2)cs1 (stereo not drawn)	TDP-43 yeast inh 11µM
O=C(CCCC1=NS(=O)(=O)c2ccccc2N1)N1CCN(c2ccccc2Cl)CC1	none (no result: TDP-43 yeast inh, Abeta yeast res, aSyn yeast inh)
Cc1ccc(SCC(=O)Nc2nccs2)cc1	TDP-43 yeast inh 11µM
COCC(=O)N(Cc1ccccc1)c1ccccc1C(=O)Nc1cc(OC)ccc1OC	none (no result: TDP-43 yeast inh, Abeta yeast res, aSyn yeast inh)
CN1CCN(c2ccc(-c3nc(-c4ccccc4)no3)cc2[N+](=O)[O-])CC1	none (no result: aSyn yeast inh)
Oc1ccccc1N=Nc1ccccc1O	TDP-43 yeast inh inconclusive, Abeta yeast res inconclusive, aSyn yeast inh 13µM
Cc1cc(C)c(C(N)=O)c(SCC(=O)c2cc(C)n(-c3cc(C)on3)c2C)n1	TDP-43 yeast inh 35.5µM
CCc1ccc2oc(C(=O)N3CCN(c4ccccc4OC)CC3)cc(=O)c2c1	TDP-43 yeast inh 20µM
Cc1ccc(NS(=O)(=O)c2c(C)ccc3nsnc23)c([N+](=O)[O-])c1	TDP-43 yeast inh 22µM
CSCCCNC(=O)Cn1nc(Cc2ccncc2)c2ccccc2c1=O	none (no result: TDP-43 yeast inh, Abeta yeast res, aSyn yeast inh)
CC(=O)Nc1ccc(Nc2nc(Nc3ccc(Cl)cc3)nc(N3CCOCC3)n2)cc1	none (no result: FUS suppressor, TDP-43 yeast inh, Abeta yeast res)
COc1ccccc1CNc1nc2c(S(=O)(=O)c3ccc(C)c(C)c3)nnn2c2ccc(Cl)cc12	none (no result: aSyn yeast inh)
c1ccc(-c2cn(-c3ccccc3)c3ncnc(N4CCCCC4)c23)cc1	TDP-43 yeast inh 18µM
COc1cc(Nc2nc3c(S(=O)(=O)c4ccc(C)c(C)c4)nnn3c3ccsc23)cc(OC)c1	none (no result: aSyn yeast inh)
O=C(c1cc2ccccc2o1)N1CCN(S(=O)(=O)c2c(F)cccc2F)CC1	TDP-43 yeast inh 14µM
COc1ccc(C(C)(NC(C)=O)c2nc(-c3cccc(C(F)(F)F)c3)cs2)cc1 (stereo not drawn)	FUS suppressor inconclusive, TDP-43 yeast inh 35µM
COc1ccc(NC(=O)C(c2ccc(C)cc2)N(C)C(=O)Cc2cccs2)cc1 (stereo not drawn)	TDP-43 yeast inh 13µM, Abeta yeast res inconclusive
Cc1ccc(NC(=O)Cc2ccc(-c3ccccc3)cc2)nc1	TDP-43 yeast inh 7.1µM, Abeta yeast res inconclusive
CCn1cc(C(=O)NCCCOC(C)C)c(=O)c2cc(S(=O)(=O)N3CCc4ccccc4C3)ccc21	none (no result: aSyn yeast inh)
O=C(OCCn1c(=S)sc2ccccc21)c1ccccc1	TDP-43 yeast inh 11µM (no result: FUS suppressor)
Cc1cc(C)c(S(=O)(=O)N2CCN(C(=O)C3CCCO3)CC2)c(C)c1 (stereo not drawn)	none
Cc1ccccc1Cn1cc(COC(=O)NCCc2ccccc2)nn1	none (no result: TDP-43 yeast inh, Abeta yeast res, aSyn yeast inh)
N#Cc1nccnc1S(=O)(=O)c1cccs1	TDP-43 yeast inh 13µM
O/N=C(/C[n+]1csc2ccccc21)c1ccccc1	none (no result: FUS suppressor, TDP-43 yeast inh, Abeta yeast res)
